# From PubChem BioAssay (NCATS)
# Several values for one entry are separate records, joined by “and”; a condition that tells them apart may be missing. Equal entries are not always repeated. Records with an inconclusive call do not appear. Entries that show only a call come without a potency. Values without a mark were called inactive. Activity calls are given as the source filed them. Calls come from the whole dose curve; as a rule, active = well fitted curve in the direction sought with a large enough effect; inconclusive = small, poorly fitted or top-dose-only effect, or another doubt; inactive = no such curve, though single readings can be large; an effect the other way counts as inactive or inconclusive.
# What was measured:
# [1] = molecular target: Cellular tumor antigen p53 (Homo sapiens) (UniProt P04637); test: Primary qHTS for small molecule compounds that upregulate eGFP-tagged delta133p53alpha (in N-terminal) cells. (AID 2060322); conditions: NCI-H358 eGFP-delta133p53alpha fluorescence, 24 h; activation: hits give high values; note: nearly all actives have a fitted effect of over 75% in size; note: potency is the fitted concentration of half-maximal effect;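 for activation: cells pre-induced with doxycycline then dosed without doxycycline; series mostly up to about 56 µM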
# Sequence of Cellular tumor antigen p53 (Homo sapiens) (P04637 whole entry, looked up): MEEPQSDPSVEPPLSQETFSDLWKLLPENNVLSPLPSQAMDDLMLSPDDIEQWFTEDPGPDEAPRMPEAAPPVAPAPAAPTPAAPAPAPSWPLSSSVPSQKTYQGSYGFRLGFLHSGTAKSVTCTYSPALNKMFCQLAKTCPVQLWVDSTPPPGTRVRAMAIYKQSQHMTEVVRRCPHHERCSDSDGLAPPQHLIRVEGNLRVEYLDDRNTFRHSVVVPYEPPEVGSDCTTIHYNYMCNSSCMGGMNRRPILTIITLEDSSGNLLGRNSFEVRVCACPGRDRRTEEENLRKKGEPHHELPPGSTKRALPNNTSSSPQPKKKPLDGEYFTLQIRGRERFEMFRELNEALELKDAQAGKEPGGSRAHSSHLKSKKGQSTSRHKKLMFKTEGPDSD
# Outline: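 NCI-H358 cells pre-induced 24 h with 10 ng/ml doxycycline for eGFP-delta133p53alpha, plated dox-free and exposed 24 h at 37C to titrated compounds. Fixed, Hoechst-stained; gated GFP peak intensity by laser scanning cytometry, normalized to DMSO (0%) and 57.5 uM 5-azacytidine (100%).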
# [2] = molecular target: Aldehyde dehydrogenase, mitochondrial (Homo sapiens) (UniProt P05091); test: qHTS for Inhibitors of the Aldehyde Dehydrogenase Family (ALDH2) Primary screen (AID 2061308); note: nearly all actives have a fitted effect of over 55% in size; note: potency is the fitted concentration of half-maximal effect
# [3] = molecular target: Retinal dehydrogenase 2 (Homo sapiens) (UniProt O94788); test: qHTS for Inhibitors of the Aldehyde Dehydrogenase Family (ALDH1A2) Confirmation screens (AID 2061314); note: nearly all actives have a fitted effect of over 65% in size; note: potency is the fitted concentration of half-maximal effect
# [4] = molecular target: Retinaldehyde dehydrogenase 3 (Homo sapiens) (UniProt P47895); test: qHTS for Inhibitors of the Aldehyde Dehydrogenase Family (ALDH1A3) Primary screen (AID 2061315)
# [5] = BET inhibitor-based combinations targeting novel dependencies in MECOM-rearranged (r) AML: SET-2 cell line (AID 2202231); conditions: SET-2 AML cells viability, CellTiter-Glo luminescence, 48 h; viability: hits give low values, concentration not given here; note: nearly all actives have a fitted effect of over 35% in size; note: potency is the fitted concentration of half-maximal effect
# Outline: (§1)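 Readout: CellTiter-Glo luminescence. Exposure: 48 h, 11 concentrations, 500 cells/well. Metric: AUC and within-line Z-AUC after DMSO/empty-well normalization.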
# [6] = BET inhibitor-based combinations targeting novel dependencies in MECOM-rearranged (r) AML: MV-4-11 cell line (AID 2202233); note: nearly all actives have a fitted effect of over 45% in size; note: potency is the fitted concentration of half-maximal effect
# Outline: (§2)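 Seeding density was 500 cells/well, and drug exposure lasted 48 hr under standard culture conditions. Read-out used CellTiter-Glo reagent with a 15 min room-temperature incubation before luminescence measurement; AUC and Z-AUC summarize the normalized responses.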
# [7] = BET inhibitor-based combinations targeting novel dependencies in MECOM-rearranged (r) AML: HNT-34 cell line (AID 2202234); note: nearly all actives have a fitted effect of over 35% in size; note: potency is the fitted concentration of half-maximal effect
# Outline: as §2
# [8] = BET inhibitor-based combinations targeting novel dependencies in MECOM-rearranged (r) AML: UCSD-AML1 cell line (AID 2202235); note: nearly all actives have a fitted effect of over 40% in size; note: potency is the fitted concentration of half-maximal effect
# Outline: as §2
# [9] = BET inhibitor-based combinations targeting novel dependencies in MECOM-rearranged (r) AML: AML-191 cell line (AID 2202236; note: nearly all actives have a fitted effect of over 35% in size; note: potency is the fitted concentration of half-maximal effect)
# Outline: as §1
# [10] = BET inhibitor-based combinations targeting novel dependencies in MECOM-rearranged (r) AML: AML-194 cell line (AID 2202237; note: nearly all actives have a fitted effect of over 40% in size; note: potency is the fitted concentration of half-maximal effect)
# Outline: as §1
# [11] = molecular target: Aldehyde dehydrogenase 1A1 (Homo sapiens) (UniProt P00352); test: qHTS for Inhibitors of the Aldehyde Dehydrogenase Family (ALDH1A1) Confirmatory screens (AID 2061316); note: nearly all actives have a fitted effect of over 65% in size; note: potency is the fitted concentration of half-maximal effect
# [12] = BET inhibitor-based combinations targeting novel dependencies in MECOM-rearranged (r) AML: OCI-AML3 cell line (AID 2202232); conditions: Potency: OCI-AML3 viability; note: potency is the fitted concentration of half-maximal effect; nearly all actives have a fitted effect of over 35% in size
# Outline: as §1
# [13] = molecular target: Retinaldehyde dehydrogenase 3 (Homo sapiens) (UniProt P47895); test: qHTS for Inhibitors of the Aldehyde Dehydrogenase Family (ALDH1A3) Validation screen (AID 2061312); note: nearly all actives have a fitted effect of over 45% in size
smiles,measurement,setting,value
N#Cc1c(O)c2c(-c3ccc(-c4ccccc4O)cc3)csc2[nH]c1=O,activation,[1],4.35% and -11.5%
same,Potency,[2],17.8 µM (active)
same,Potency,[3],12.7 µM (active)
same,Potency,[4],inactive
same,viability,[5],120%
same,Potency,[6],inactive
same,Potency,[7],inactive
same,Potency,[8],inactive
same,Potency,[9],inactive
same,Potency,[10],inactive
CC(=O)OC1C[C@]2(C)C(O)CC(C)=C[C@H](OC(=O)c3ccc(O)cc3)C2[C@]1(O)C(C)C (stereo partly specified),activation,[1],-20.6%
same,Potency,[2],inactive
same,Potency,[4],inactive
C=C(C(=O)O)[C@@H]1CC=C(CCC(C)=O)[C@@H](C)CC1,activation,[1],8.93%
same,Potency,[2],inactive
same,Potency,[4],inactive
CC1(C)CCC2(C(=O)O)C(O)CC3(C)C(=CCC4C5(C)CCC(OC6OC(CO)C(O)C(O)C6OC6OC(CO)C(O)C(O)C6OC6OCC(O)(CO)C6O)C(C)(C)C5CCC43C)C2C1 (stereo unspecified),activation,[1],-18.3%
same,Potency,[2],inactive
same,Potency,[4],inactive
O=C1NC(=O)C(c2cnc3ccccn23)=C1c1cn2c3c(cccc13)CN(C(=O)N1CCOCC1)CC2,Potency,[1],23.9 µM (active)
same,Potency,[2],inactive
same,Potency,[3],inactive
same,Potency,[11],12.7 µM (active)
same,Potency,[5],0.118 µM (active)
same,Potency,[12],3.32 µM (active)
same,Potency,[6],0.0934 µM (active)
same,Potency,[8],1.05 µM (active)
same,Potency,[9],0.525 µM (active)
same,Potency,[10],2.35 µM (active)
COC(=O)C1C(O)CCC2CN3CCc4c([nH]c5ccccc45)C3CC21 (stereo unspecified),activation,[1],23.2%
same,Potency,[2],inactive
same,Potency,[4],inactive
CC1(C)C2CCC1(C)C(OC(=O)C(O)(CC(=O)O)CC(=O)O)C2 (stereo unspecified),activation,[1],-24.4%
same,Potency,[2],inactive
same,Potency,[3],inactive
same,Potency,[4],inactive
same,Potency,[11],inactive
Cc1cccc(S(=O)(=O)N2CCC[C@@H]2CCN2CCC(C)CC2)c1,activation,[1],0%
same,Potency,[2],inactive
same,Potency,[4],inactive
COC(=O)Cc1cc2c(c([N+](=O)[O-])c1)N(C(=O)CC[C@H](N)C(=O)O)CC2,activation,[1],-7.67%
same,Potency,[2],inactive
same,Potency,[3],inactive
same,Potency,[4],inactive
CC(C)(O)C1CCC(C)(C2CCC3(C)C4CCC5C(C)(C(=O)OC6OC(CO)C(O)C(O)C6O)C(O)CC(O)C56CC46CCC23C)O1 (stereo unspecified),activation,[1],-11.5%
same,Potency,[2],inactive
same,Potency,[4],inactive
COC1OC(O)C2(CCC3(O2)C(C)CC2OC(=O)C4(C)CCCC3(C)C24)C1O (stereo unspecified),activation,[1],9.92%
same,Potency,[2],inactive
same,Potency,[4],inactive
CC1(C)CCC2(C(=O)O)CCC3(C)C(=CCC4C5(C)CCC(O)C(C)(CO)C5C(O)CC43C)C2C1 (stereo unspecified),activation,[1],-18.8%
same,Potency,[2],inactive
same,Potency,[4],inactive
COc1ccc(Sc2ccc(NC(=O)c3ccccc3Cl)cc2C#N)cc1,activation,[1],20.3%
same,Potency,[2],inactive
same,Potency,[4],inactive
C=C(C)[C@@H]1CC=C(COC(=O)NC(=O)c2ncn3c(=O)n(C)nnc23)CC1,activation,[1],10%
same,Potency,[2],inactive
same,Potency,[4],inactive
CNC(=O)c1ccc2c(C(=Nc3cccc(CN(C)C)c3)c3ccccc3)c(O)[nH]c2c1,activation,[1],-0.477%
same,Potency,[2],inactive
same,Potency,[13],inactive
same,Potency,[6],1.66 µM (active)
same,Potency,[7],20.9 µM (active)
CC1(C)C(=O)N2c3ccccc3[C@]3(CC(n4cnc5ccccc5c4=O)C(=O)O3)[C@H]2N1O (stereo partly specified),activation,[1],1.53%
same,Potency,[2],inactive
same,Potency,[4],inactive
CNc1cccc(CCOc2ccc3c(c2)CN(CC(F)(F)F)C(=O)[C@H](CC(=O)O)C3)n1,activation,[1],2.86%
same,Potency,[2],inactive
same,Potency,[4],inactive
CC1(C)CC2C(O)C3=C(CC(C)(O)C2C1)C(=O)OC3O (stereo unspecified),activation,[1],1.79%
same,Potency,[2],inactive
same,Potency,[4],inactive
CN[C@H](CC(C)C)C(=O)N[C@H]1C(=O)N[C@@H](CC(N)=O)C(=O)N[C@H]2C(=O)N[C@H]3C(=O)N[C@H](C(=O)N[C@H](C(=O)O)c4cc(O)cc(O)c4-c4cc3ccc4O)[C@H](O[C@H]3C[C@](C)(N)[C@@H](O)[C@H](C)O3)c3ccc(c(Cl)c3)Oc3cc2cc(c3O[C@@H]2O[C@H](CO)[C@@H](O)[C@H](O)[C@H]2O[C@H]2C[C@](C)(NCc3ccc(-c4ccc(Cl)cc4)cc3)[C@@H](O)[C@H](C)O2)Oc2ccc(cc2Cl)[C@H]1O,activation,[1],27%
same,Potency,[2],inactive
same,Potency,[4],inactive
C=C1C(=O)O[C@@H]2[C@H]1CC(=O)[C@H](C)[C@@](O)(C(=O)/C=C/C)[C@H]2OC(=O)C(C)CC (stereo partly specified),Potency,[1],5.88 µM (active)
same,Potency,[2],inactive
same,Potency,[3],4.4 µM (active)
same,Potency,[4],inactive
same,Potency,[11],inactive
